This is an account of results in PubChem BioAssay (EPA / NIEHS).

Holding throughout (conditions): mRNA level, 48 h; actives raise or lower the signal
Read-out in assay [1]: ABC Transporter (ABCC2), ABCC2 (gene 1244)
Put plainly: LTEA_HepaRG_ABCC2: Life Technologies and Expression Analysis (LTEA) Assay for ABC Transporter (ABCC2) using HepaRG (AID 2283464). Put shortly: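 Endpoint is ABCC2 transcript level from qRT-PCR, normalized to three housekeeping genes and fitted bidirectionally relative to DMSO. Human HepaRG cells received test chemical for 48 h at up to 100 uM (8 points, half-log steps, 0.5% DMSO), duplicate wells.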

Read-out in assay [2]: Broad substrate specificity ATP-binding cassette transporter ABCG2 (Homo sapiens) (UniProt Q9UNQ0)
Put plainly: LTEA_HepaRG_ABCG2: Life Technologies and Expression Analysis (LTEA) Assay for ABC Transporter (ABCG2) using HepaRG (AID 2283465). The method in brief:
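HepaRG, 48 h exposure, 8-pt half-log series from 100 uM, 0.5% DMSO vehicle, duplicates. Readout: ABCG2 transcript by qRT-PCR (Fluidigm array), housekeeping-normalized; bidirectional curve fit relative to DMSO baseline.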

Read-out in assay [3]: ATP-citrate lyase (ACLY), ACLY (gene 47)
Put plainly: LTEA_HepaRG_ACLY: Life Technologies and Expression Analysis (LTEA) Assay for ATP-citrate lyase (ACLY) using HepaRG (AID 2283466). The method in brief: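 qRT-PCR readout of ACLY transcript after 48 h chemical treatment of HepaRG cells; expression normalized to three housekeeping genes. Eight-point half-log series, highest 100 uM, 0.5% DMSO vehicle. Gain or loss fitted against DMSO baseline.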

Read-out in assay [4]: Peroxisomal acyl-coenzyme A oxidase 1 (ACOX1) gene, ACOX1 (gene 51)
Put plainly: LTEA_HepaRG_ACOX1: Life Technologies and Expression Analysis (LTEA) Assay for Peroxisomal acyl-coenzyme A oxidase 1 (ACOX1) gene using HepaRG (AID 2283467). The method in brief:
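HepaRG, 48 h chemical exposure, 8-pt half-log series from 100 uM top, 0.5% DMSO vehicle, duplicates. Readout: ACOX1 mRNA by Fluidigm qRT-PCR, housekeeping-normalized; bidirectional fit vs DMSO baseline.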

Read-out in assay [5]: Alkaline Phosphatase, Placental (ALPP) gene, ALPP (gene 250)
Put plainly: LTEA_HepaRG_ALPP: Life Technologies and Expression Analysis (LTEA) Assay for Alkaline Phosphatase, Placental (ALPP) gene using HepaRG (AID 2283468).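 On AC50: differentiated human HepaRG liver cells in serum-free induction medium.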 Put shortly: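 ALPP transcript level, measured by qRT-PCR and normalized to three housekeeping genes (ACTB, GAPDH, POLR2A), after 48 h dosing of differentiated HepaRG in serum-free induction medium. Top concentration 100 uM with half-log dilutions (8 points, 0.5% DMSO, duplicates); bidirectional fitting relative to DMSO.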

Read-out in assay [6]: Bcl-2 (BAD) gene, BAD (gene 572)
Put plainly: LTEA_HepaRG_BAD: Life Technologies and Expression Analysis (LTEA) Assay for Bcl-2 (BAD) gene using HepaRG (AID 2283469). The method in brief: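 HepaRG, 48 h exposure, 8-pt half-log curve from 100 uM in 0.5% DMSO, duplicates. Readout: TaqMan qRT-PCR for BAD mRNA, housekeeping-normalised (ACTB/GAPDH/POLR2A); gain or loss fitted against DMSO baseline.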

Read-out in assay [7]: Bcl-2 (BAX) gene, BAX (gene 581)
Put plainly: LTEA_HepaRG_BAX: Life Technologies and Expression Analysis (LTEA) Assay for Bcl-2 (BAX) gene using HepaRG (AID 2283470). Put shortly: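 qRT-PCR read-out of BAX mRNA, normalized to three housekeeping genes, after 48 h chemical exposure of human HepaRG cells in serum-free induction medium; eight-point half-log series, top 100 uM, 0.5% DMSO vehicle; bidirectional fit versus DMSO.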

Read-out in assay [8]: adenosine kinase (ADK) gene, ADK (gene 132)
Put plainly: LTEA_HepaRG_ADK: Life Technologies and Expression Analysis (LTEA) Assay for adenosine kinase (ADK) gene using HepaRG (AID 2283471). Put shortly:
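Following 48 h exposure of HepaRG cells in 0.5% DMSO (top concentration 100 uM, duplicate wells), ADK mRNA induction or suppression was measured by qRT-PCR, normalised to ACTB/GAPDH/POLR2A, and fitted bidirectionally relative to vehicle.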

Read-out in assay [9]: Alpha-fetoprotein (AFP) gene, AFP (gene 174)
Put plainly: LTEA_HepaRG_AFP: Life Technologies and Expression Analysis (LTEA) Assay for Alpha-fetoprotein (AFP) gene using HepaRG (AID 2283472). The method in brief: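 qRT-PCR (Fluidigm TaqMan) readout of AFP transcript, normalized to three housekeeping genes, fitted bidirectionally against 0.5% DMSO baseline. HepaRG cells received chemicals for 48 h in serum-free induction medium, top concentration 100 uM, half-log steps.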

Read-out in the next assay: BCL2L11 (gene 10018)
Put plainly: LTEA_HepaRG_BCL2L11: Life Technologies and Expression Analysis (LTEA) Assay for Bcl-2 (BCL2L11) gene using HepaRG (AID 2283473). The method in brief:
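BCL2L11 transcript levels are measured by Fluidigm qRT-PCR, normalized to three housekeeping genes. HepaRG cultures were plated 48 h, then treated 48 h with test chemical (top 100 uM, half-log, 0.5% DMSO vehicle); curves were fitted bidirectionally against DMSO.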

Read-out in assay [10]: Apolipoprotein A-V (APOA5) gene, APOA5 (gene 116519)
Put plainly: LTEA_HepaRG_APOA5: Life Technologies and Expression Analysis (LTEA) Assay for Apolipoprotein A-V (APOA5) gene using HepaRG (AID 2283474). Put shortly:
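APOA5 transcript levels were quantified by qRT-PCR, normalized to three housekeeping genes, after 48 h chemical treatment of HepaRG cells (8 points, 100 uM maximum, half-log steps, 0.5% DMSO). Curves fitted in both directions against vehicle.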

Read-out in assay [11]: Apoptosis regulator Bcl-2 (Homo sapiens) (UniProt P10415)
Put plainly: LTEA_HepaRG_BCL2: Life Technologies and Expression Analysis (LTEA) Assay for Bcl-2 gene using HepaRG (AID 2283475). The method in brief:
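qRT-PCR read-out (Fluidigm TaqMan) of BCL2 transcript, normalised to three housekeeping genes, after 48 h chemical exposure of HepaRG cells; 8-point half-log series, top 100 uM, 0.5% DMSO vehicle. Gain or loss of signal fitted relative to DMSO baseline.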

Read-out in assay [12]: Bcl-2 (BID) gene, BID (gene 637)
Put plainly: LTEA_HepaRG_BID: Life Technologies and Expression Analysis (LTEA) Assay for Bcl-2 (BID) gene using HepaRG (AID 2283476). The method in brief:
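HepaRG, 48 h exposure, 8-pt half-log series, top 100 uM, 0.5% DMSO vehicle, duplicates. Readout: BID mRNA by TaqMan qRT-PCR; housekeeping-normalized; bidirectional curve fit vs DMSO baseline.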

Read-out in another assay: Caspase-3 (Homo sapiens) (UniProt P42574)
Put plainly: LTEA_HepaRG_CASP3: Life Technologies and Expression Analysis (LTEA) Assay for cysteine-aspartic acid protease (CASP3) using HepaRG (AID 2283477). Put shortly: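 Expression of CASP3 was quantified by TaqMan qRT-PCR against three housekeeping genes (ACTB, GAPDH, POLR2A), bidirectionally versus 0.5% DMSO. HepaRG cultures received compounds in duplicate, top 100 uM with half-log steps, for 48 h in serum-free induction medium.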

Read-out in assay [13]: Cytochrome P450 (CYP1A2), CYP1A2 (gene 1544)
Put plainly: LTEA_HepaRG_CYP1A2: Life Technologies and Expression Analysis (LTEA) Assay for Cytochrome P450 (CYP1A2) using HepaRG (AID 2283479). Put shortly:
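CYP1A2 transcript measured by TaqMan qRT-PCR against three housekeeping genes after 48-hour chemical exposure of HepaRG cells. Eight-point half-log series topping at 100 uM in 0.5% DMSO, duplicates; gain or loss fitted relative to vehicle.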

Read-out in assay [14]: cysteine-aspartic acid protease (CASP8), CASP8 (gene 841)
Put plainly: LTEA_HepaRG_CASP8: Life Technologies and Expression Analysis (LTEA) Assay for cysteine-aspartic acid protease (CASP8) using HepaRG (AID 2283480). Put shortly:
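qRT-PCR readout of CASP8 mRNA, normalized to three housekeeping genes, after 48 h chemical exposure of HepaRG cells; 8-point half-log series, top 100 uM, 0.5% DMSO vehicle. Bidirectional curve fitting against DMSO baseline.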

Read-out in assay [15]: Cytochrome P450 (CYP2B6), CYP2B6 (gene 1555)
Put plainly: LTEA_HepaRG_CYP2B6: Life Technologies and Expression Analysis (LTEA) Assay for Cytochrome P450 (CYP2B6) using HepaRG (AID 2283481). The method in brief:
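CYP2B6 transcript level quantified by qRT-PCR against three housekeeping genes, fitted bidirectionally relative to DMSO. HepaRG cultures received chemicals for 48 h, 8-point half-log series from 100 uM in 0.5% DMSO, duplicate wells, serum-free induction medium.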

Read-out in assay [16]: Cytochrome P450 2C19 (Homo sapiens) (UniProt P33261)
Put plainly: LTEA_HepaRG_CYP2C19: Life Technologies and Expression Analysis (LTEA) Assay for CYP2C19 using HepaRG (AID 2283482). The method in brief:
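CYP2C19 transcript levels by qRT-PCR, normalized to three housekeeping genes, in HepaRG cells after 48 h chemical exposure. Eight-point half-log series topping at 100 uM, 0.5% DMSO vehicle. Increases and decreases both fitted against DMSO.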

Read-out in another assay: CYP2C8 (gene 1558)
Put plainly: LTEA_HepaRG_CYP2C8: Life Technologies and Expression Analysis (LTEA) Assay for CYP2C8 using HepaRG (AID 2283483). The method in brief: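 HepaRG (human liver line), 48 h chemical exposure, 8-pt half-log series from 100 uM, 0.5% DMSO vehicle. Readout: CYP2C8 transcript by qRT-PCR, housekeeping-normalized. Bidirectional fit vs DMSO baseline.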

Read-out in assay [17]: Cytochrome P450 (CYP24A1), CYP24A1 (gene 1591)
Put plainly: LTEA_HepaRG_CYP24A1: Life Technologies and Expression Analysis (LTEA) Assay for Cytochrome P450 (CYP24A1) using HepaRG (AID 2283478). Put shortly:
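mRNA of CYP24A1 quantified by TaqMan qRT-PCR (ACTB/GAPDH/POLR2A normalization) after 48 h chemical exposure of HepaRG cells, top concentration 100 uM, half-log steps, 0.5% DMSO vehicle, duplicates. Curves fitted bidirectionally against DMSO baseline.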

Activity calls are given as the source filed them. How the source made its calls: active means hit-call score of the fitted dose curve at least 0.9, where 1 is the maximum; inactive means score below 0.9.

Sequence of Cytochrome P450 2C19 (Homo sapiens) (P33261 whole entry, looked up): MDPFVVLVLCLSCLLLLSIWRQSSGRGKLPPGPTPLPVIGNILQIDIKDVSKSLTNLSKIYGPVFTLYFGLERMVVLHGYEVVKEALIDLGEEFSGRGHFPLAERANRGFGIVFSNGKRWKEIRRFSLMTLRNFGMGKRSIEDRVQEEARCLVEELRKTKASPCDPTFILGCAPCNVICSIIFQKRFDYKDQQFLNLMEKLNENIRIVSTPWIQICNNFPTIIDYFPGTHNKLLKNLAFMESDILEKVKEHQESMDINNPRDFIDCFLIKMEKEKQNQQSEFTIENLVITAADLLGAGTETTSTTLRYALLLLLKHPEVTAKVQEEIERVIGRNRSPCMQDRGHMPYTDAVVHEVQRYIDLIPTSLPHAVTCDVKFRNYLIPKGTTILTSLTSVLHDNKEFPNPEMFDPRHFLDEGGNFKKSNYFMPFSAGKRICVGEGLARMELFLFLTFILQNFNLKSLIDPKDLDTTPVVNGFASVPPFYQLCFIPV
Sequence of Broad substrate specificity ATP-binding cassette transporter ABCG2 (Homo sapiens) (Q9UNQ0 whole entry, looked up): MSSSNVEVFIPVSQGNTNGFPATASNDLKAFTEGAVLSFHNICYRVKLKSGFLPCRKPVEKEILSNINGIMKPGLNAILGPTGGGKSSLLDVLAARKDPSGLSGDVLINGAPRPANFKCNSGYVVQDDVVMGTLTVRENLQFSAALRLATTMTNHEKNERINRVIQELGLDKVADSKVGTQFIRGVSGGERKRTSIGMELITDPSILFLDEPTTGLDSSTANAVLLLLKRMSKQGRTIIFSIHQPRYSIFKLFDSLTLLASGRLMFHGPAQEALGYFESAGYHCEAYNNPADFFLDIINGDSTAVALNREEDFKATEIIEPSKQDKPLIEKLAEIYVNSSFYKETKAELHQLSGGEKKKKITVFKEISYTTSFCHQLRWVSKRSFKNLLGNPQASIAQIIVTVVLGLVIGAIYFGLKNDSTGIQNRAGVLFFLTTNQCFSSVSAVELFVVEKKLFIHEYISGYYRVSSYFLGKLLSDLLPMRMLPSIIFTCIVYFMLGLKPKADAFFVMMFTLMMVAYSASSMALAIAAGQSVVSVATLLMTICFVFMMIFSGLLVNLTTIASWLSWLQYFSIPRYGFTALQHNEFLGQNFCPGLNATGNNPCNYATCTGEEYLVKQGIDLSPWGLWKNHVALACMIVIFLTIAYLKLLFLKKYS
Sequence of Caspase-3 (Homo sapiens) (P42574 whole entry, looked up): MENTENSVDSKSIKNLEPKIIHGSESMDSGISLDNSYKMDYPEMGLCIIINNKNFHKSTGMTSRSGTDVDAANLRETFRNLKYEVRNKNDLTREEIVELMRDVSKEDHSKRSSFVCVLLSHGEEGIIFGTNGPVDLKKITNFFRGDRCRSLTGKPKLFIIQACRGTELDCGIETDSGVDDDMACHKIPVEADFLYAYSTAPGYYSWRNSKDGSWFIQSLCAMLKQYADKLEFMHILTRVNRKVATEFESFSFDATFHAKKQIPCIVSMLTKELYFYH
Sequence of Apoptosis regulator Bcl-2 (Homo sapiens) (P10415 whole entry, looked up): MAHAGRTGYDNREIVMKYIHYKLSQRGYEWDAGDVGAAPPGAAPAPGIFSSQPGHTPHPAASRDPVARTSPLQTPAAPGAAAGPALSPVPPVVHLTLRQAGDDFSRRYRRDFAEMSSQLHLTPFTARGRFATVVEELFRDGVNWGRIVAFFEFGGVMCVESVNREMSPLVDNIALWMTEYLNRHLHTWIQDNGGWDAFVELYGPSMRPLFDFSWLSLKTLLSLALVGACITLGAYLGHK

The AC50 is the concentration at which the activity in the assay is half-maximal. Turning to `Clc1ccc(C(c2ccc(Cl)cc2)C(Cl)Cl)cc1`, the AC50 in [1] was 19.3 µM (active); in assay [5] it was 50 µM (active); in assay [9], 14 µM (active); in assay [10], 60.5 µM (active); in [15], 2.87 µM (active); in assay [16] it was 7.66 µM (active). For the same compound, the concentration at half-maximal activity (AC50) with CYP2C8 (gene 1558) is 12.7 µM (active). In addition, the outcome in assay [2], in assay [3], in assay [4], in [6], in assay [7] and in assay [8] was inactive. Besides, the result (with BCL2L11 (gene 10018); in assay [11]; in assay [12]; in the assay with Caspase-3 (Homo sapiens); in [13]; in assay [14]) was inactive.
Regarding `Cc1ccc([N+](=O)[O-])cc1`, the figures for the AC50 in [1], in assay [15] and in assay [16] were 13 µM (active), 0.744 µM (active) and 1.87 µM (active), respectively. The call in assay [2], in [3], in [4], in assay [5], in assay [6] and in [7] was inactive. For the same compound, the compound was classed as inactive (in [8]; in assay [9]; with BCL2L11 (gene 10018); in assay [10]; in assay [11]; in assay [12]). The outcome (in the assay with Caspase-3 (Homo sapiens); in assay [17]; in assay [13]; in [14]; with CYP2C8 (gene 1558)) was inactive.
In the case of `O=C1CCCO1`, the compound was called inactive in [1], in [2], in [3], in [4], in [5] and in [6]. Also, the call (in assay [7]; in [9]; in the assay with BCL2L11 (gene 10018); in assay [10]; in [11]; in [12]) was inactive. For the same compound, the compound was classed as inactive (in [13]; in [16]; in the assay with CYP2C8 (gene 1558)). Besides, the results for the half-maximal activity concentration (AC50) (in assay [8]; in the assay with Caspase-3 (Homo sapiens); in assay [14]) were 50 µM (active), 50 µM (active) and 78.5 µM (active), respectively.
As to `c1ccc2c(c1)-c1cccc3cccc-2c13`, the outcome in [1], in assay [2], in assay [3], in [4], in [5] and in assay [6] was inactive. Further, the result (in assay [7]; in assay [8]; in assay [9]; with BCL2L11 (gene 10018); in assay [10]; in assay [11]) was inactive. In addition, the compound was classed as inactive (in assay [12]; in the assay with Caspase-3 (Homo sapiens); in assay [14]; with CYP2C8 (gene 1558)). Further, the half-maximal activity concentration (AC50) was 50 µM (active) in [13] and 9.15 µM (active) in assay [16].
